Experimental data taken from PubChem BioAssay (NCATS).
Inconclusive results are not listed. The source made the active and inactive calls. The call rests on the fitted dose curve; in most records, active means well fitted curve in the direction sought with a large enough effect; inconclusive means small, poorly fitted or top-dose-only effect, or another doubt; inactive means no such curve, though single readings can be large; an effect the other way counts as inactive or inconclusive.

How the values were obtained:
[1] = system: HACAT; test: qHTS assay to identify novel small-molecules to repurpose for Merkel cell carcinoma treatment (AID 1296009); conditions: MCC and control cell lines, CellTiter-Glo viability, 72 h; at 44.8 µM (top of the series) unless noted; further: nearly all actives have a fitted effect of over 60% in size
In short: (§1)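 qHTS format: cells treated with library compounds in DMSO across 8 (NPC) or 11 (MIPE) concentrations. Readout after 72 hr at 37 degree celsius was CellTiter-Glo luminescence.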

[2] = system: NIH3T3; test: as above; conditions: MCC and control cell lines, CellTiter-Glo viability, 72 h; at 44.8 µM (top of the series) unless noted
In short: as §1

[3] = system: C33A; test: Primary qHTS to identify gynecologic anti-cancer compounds using libraries of approved drugs and bioactive compounds (AID 1345084); conditions: Gynecologic cancer cell panel viability, ATPlite luminescence, 48 h; series mostly up to 57.5 µM; further: on the % scale 0 is the no-effect control and ±100 the full control effect; nearly all actives have a fitted effect of over 55% in size
In short: (§2)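 Five-point cytotoxicity, 48 h drug exposure at 37 C, 5% CO2, on cells seeded 16 h beforehand. ATP content read by ATPlite luminescence.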

[4] = system: CAOV3; test: as above; conditions: Gynecologic cancer cell panel viability, ATPlite luminescence, 48 h; series mostly up to 57.5 µM
In short: as §2

[5] = system: CASKI; test: as above; conditions: Gynecologic cancer cell panel viability, ATPlite luminescence, 48 h; series mostly up to 57.5 µM
In short: as §2

[6] = system: Es-2; test: as above; conditions: Gynecologic cancer cell panel viability, ATPlite luminescence, 48 h; series mostly up to 57.5 µM
In short: as §2

[7] = system: HeLa; test: as above; conditions: Gynecologic cancer cell panel viability, ATPlite luminescence, 48 h; series mostly up to 57.5 µM
In short: as §2

[8] = system: Hek293T; test: as above; conditions: Gynecologic cancer cell panel viability, ATPlite luminescence, 48 h, control line for the selectivity index; series mostly up to 57.5 µM
In short: as §2

[9] = system: JEG-3; test: as above; conditions: Gynecologic cancer cell panel viability, ATPlite luminescence, 48 h; series mostly up to 57.5 µM
In short: as §2

[10] = system: OV90; test: as above; conditions: Gynecologic cancer cell panel viability, ATPlite luminescence, 48 h; series mostly up to 57.5 µM
In short: as §2

[11] = system: PA-1; test: as above; conditions: Gynecologic cancer cell panel viability, ATPlite luminescence, 48 h; series mostly up to 57.5 µM
In short: as §2

[12] = system: SKOV3; test: as above; conditions: Gynecologic cancer cell panel viability, ATPlite luminescence, 48 h; series mostly up to 57.5 µM
In short: as §2

[13] = system: Tov-21-G; test: as above; conditions: Gynecologic cancer cell panel viability, ATPlite luminescence, 48 h; series mostly up to 57.5 µM
In short: as §2

[14] = system: Tov112D; test: as above; conditions: Gynecologic cancer cell panel viability, ATPlite luminescence, 48 h; series mostly up to 57.5 µM
In short: as §2

CC1(C)C2CC[C@@]34CC(CC[C@H]3[C@]2(C)CC[C@@H]1O[C@@H]1O[C@H](CO)[C@@H](O)[C@H](O)[C@H]1O)[C@](C)(O)C4 (some centres undefined)
inactive: outcome [1] inactive [at 17.4 µM] | outcome [2] inactive [at 17.4 µM] | Potency [3] | Potency [4] | outcome [5] | Potency [6] | Potency [7] | Potency [8] | Potency [9] | Potency [10] | Potency [11] | Potency [12] | Potency [13] | Potency [14]

Cc1cc(-n2c(=O)[nH]c(=O)n(C)c2=O)ccc1Oc1ccc(SC(F)(F)F)cc1
inactive: outcome [1] | outcome [2] | Potency [3] | Potency [4] | outcome [5] | Potency [6] | Potency [7] | Potency [8] | Potency [9] | Potency [10] | Potency [11] | Potency [12] | Potency [13] | Potency [14]

O=C(NC1CCN(CC(F)(F)F)CC1)c1ccc(-c2cccc(F)c2)nc1
inactive: outcome [1] | outcome [2] | Potency [3] | Potency [4] | outcome [5] | Potency [6] | Potency [7] | Potency [8] | Potency [9] | Potency [10] | Potency [11] | Potency [12] | Potency [13] | Potency [14]

COc1cc(-c2ccc(O)cc2)c(OC)c(O)c1C1=CC(=O)OC1CC(=O)O (centres undefined)
inactive: outcome [1] | outcome [2] | Potency [3] | Potency [4] | outcome [5] | Potency [6] | Potency [7] | Potency [8] | Potency [9] | Potency [10] | Potency [11] | Potency [12] | Potency [13] | Potency [14]

C/C=C/C=C/C1=C2C(=O)C3(C)C4C(C(=O)CC(O)/C=C/C)=C(O1)C1(C)C2C2(C)OC1(O)C4(C)OC23O (centres undefined)
inactive: outcome [1] inactive [at 17.4 µM] | outcome [2] inactive [at 17.4 µM] | Potency [3] | Potency [4] | outcome [5] | Potency [6] | Potency [7] | Potency [8] | Potency [9] | Potency [10] | Potency [11] | Potency [12] | Potency [13] | Potency [14]

C=C(C(=O)OC)[C@]12O[C@@](C)(CC[C@@]3(O)/C(=C\C)C(=O)O[C@]3(C)C[C@@H]1OC(=O)C(CO)CN1CCCC1C(=O)O)CC2=O (some centres undefined)
inactive: outcome [1] inactive [at 17.4 µM] | outcome [2] inactive [at 17.4 µM] | Potency [3] | Potency [4] | outcome [5] | Potency [6] | Potency [7] | Potency [8] | Potency [9] | Potency [10] | Potency [11] | Potency [12] | Potency [13] | Potency [14]

C[C@H]1CC[C@@]2(OC1)O[C@H]1CC3C4CC[C@H]5C[C@@H](O[C@@H]6O[C@H](CO)[C@H](O[C@@H]7O[C@H](CO)[C@@H](O)[C@H](O[C@@H]8OC[C@@H](O)[C@H](O)[C@H]8O)[C@H]7O[C@@H]7O[C@H](CO)[C@@H](O)[C@H](O)[C@H]7O)[C@H](O)[C@H]6O)[C@H](O)C[C@]5(C)C4=CC(=O)[C@]3(C)[C@H]1[C@@H]2C (some centres undefined)
inactive: outcome [1] inactive [at 9.27 µM] | outcome [2] inactive [at 9.27 µM] | activity change, negative = cytotoxicity [3] 4.61% [at 11.6 µM] | activity change, negative = cytotoxicity [4] 5.57% [at 11.6 µM] | activity change, negative = cytotoxicity [5] -2.7% [at 11.6 µM] | activity change, negative = cytotoxicity [6] -0.121% [at 11.6 µM] | activity change, negative = cytotoxicity [7] 9.97% [at 11.6 µM] | activity change, negative = cytotoxicity [8] 0.949% [at 11.6 µM] | activity change, negative = cytotoxicity [9] -0.32% [at 11.6 µM] | activity change, negative = cytotoxicity [10] -5.92% [at 11.6 µM] | activity change, negative = cytotoxicity [11] 7.95% [at 11.6 µM] | activity change, negative = cytotoxicity [12] 0.679% [at 11.6 µM] | activity change, negative = cytotoxicity [13] -4.82% [at 11.6 µM] | activity change, negative = cytotoxicity [14] 2.81% [at 11.6 µM]

Cc1ccc(Nc2nnc(-c3ccc([N+](=O)[O-])cc3)o2)cc1Cl
inactive: outcome [1] | outcome [2] | Potency [3] | Potency [4] | outcome [5] | Potency [6] | Potency [7] | Potency [8] | Potency [9] | Potency [10] | Potency [11] | Potency [12] | Potency [13] | Potency [14]

CC(C)C1CCC(C(=O)N[C@@H](Cc2ccccc2)C(=O)O)CC1 (some centres undefined)
inactive: outcome [1] | outcome [2] | Potency [3] | Potency [4] | outcome [5] | Potency [6] | Potency [7] | Potency [8] | Potency [9] | Potency [10] | Potency [11] | Potency [12] | Potency [13] | Potency [14]

CC(=O)OCC1OC(O[C@H]2CC[C@@]3(C)C(CC[C@]4(C)C3CC=C3[C@@H]5CC(C)(C)CC[C@]5(C(=O)O)CC[C@]34C)[C@]2(C)CO)C(O)C(O)C1OC1OC(C)C(O)C(OC2OCC(O)C(O)C2O)C1O (some centres undefined)
inactive: outcome [1] inactive [at 9.27 µM] | outcome [2] inactive [at 9.27 µM] | activity change, negative = cytotoxicity [3] -0.849% [at 11.6 µM] | activity change, negative = cytotoxicity [4] 3.79% [at 11.6 µM] | activity change, negative = cytotoxicity [5] 14.3% [at 11.6 µM] | activity change, negative = cytotoxicity [6] 2.8% [at 11.6 µM] | activity change, negative = cytotoxicity [7] 8.24% [at 11.6 µM] | activity change, negative = cytotoxicity [8] 6.88% [at 11.6 µM] | activity change, negative = cytotoxicity [9] 4.64% [at 11.6 µM] | activity change, negative = cytotoxicity [10] -3.49% [at 11.6 µM] | activity change, negative = cytotoxicity [11] -3.48% [at 11.6 µM] | activity change, negative = cytotoxicity [12] 19.9% [at 11.6 µM] | activity change, negative = cytotoxicity [13] 6.07% [at 11.6 µM] | activity change, negative = cytotoxicity [14] 0% [at 11.6 µM]

CC(C)c1ccc2c(c1)CCC1[C@](C)(C(=O)O)CCC[C@]21C (some centres undefined)
inactive: outcome [1] | outcome [2] | Potency [3] | Potency [4] | outcome [5] | Potency [6] | Potency [7] | Potency [8] | Potency [9] | Potency [10] | Potency [11] | Potency [12] | Potency [13] | Potency [14]
